Mtb hypoxia rep: PubChem AID 1159583; fluorescence inhibition, % (test concentration not listed); M. tuberculosis hypoxia-regulated fluorescent reporter, fluorescence; hit rate 0.1% among 300,000; in the data active = fluorescence inhibition mostly above about 23%, no sharp cut-off; inactive = mostly below about 17%
Mtb bLac sens: beta-lactam sensitization of Mtb H37Rv, H37Rv; M. tuberculosis H37Rv growth with meropenem, percent inhibition; inhibition, % at 25 µM; hit rate 0.27% among 330,000; call rule not given here;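 note: growth measured after seven days incubation then overnight dye step; 0% = bacteria only wells and 100% = bacteria with antibiotic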
GDH-TPI inh: GDH-TPI coupling enzyme inhibitors, primary screen, artefact control for M. tuberculosis FBA inhibitor project, biochemical, absorbance, full deck | GDH-TPI coupled enzyme counterscreen, NADH absorbance | inhibition, % at 4.8 µM | hit rate 1.2% among 360,000; in the data active = inhibition above about 30%;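 note: 0% = DMSO wells and 100% = wells lacking the enzyme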
Mtb FBA inh: Mtb FBA enzyme inhibitors, primary screen, biochemical, fluorescence, strain H37Rv; Fructose-bisphosphate aldolase (Mycobacterium tuberculosis (strain ATCC 25618 / H37Rv)), …; purified M. tuberculosis FBA, fluorescence read-out; inhibition, % at 1 µM; hit rate 2.3% among 360,000; in the data active = inhibition above about 27%;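 note: 0% = vehicle and 100% = reference inhibitor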
Target sequence (P9WQA3 whole entry, looked up): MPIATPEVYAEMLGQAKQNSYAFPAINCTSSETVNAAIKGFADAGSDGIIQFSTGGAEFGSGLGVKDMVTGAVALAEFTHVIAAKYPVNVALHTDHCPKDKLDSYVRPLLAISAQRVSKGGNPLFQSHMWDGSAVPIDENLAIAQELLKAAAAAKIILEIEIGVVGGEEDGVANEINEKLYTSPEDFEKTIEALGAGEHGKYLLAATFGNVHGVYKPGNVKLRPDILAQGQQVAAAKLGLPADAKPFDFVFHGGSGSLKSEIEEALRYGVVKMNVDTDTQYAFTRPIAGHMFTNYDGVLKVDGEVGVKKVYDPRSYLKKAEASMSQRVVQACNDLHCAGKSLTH
VHR inh abs: VHR1 phosphatase inhibitors, primary screen, biochemical, absorbance, uHTS | inhibition, % at 13.3 µM | Dual specificity protein phosphatase 3 (Homo sapiens), P51452 | AID 1654, 2009 | recombinant VHR phosphatase, pNPP absorbance | hit rate 0.52% among 290,000; in the data active = inhibition above about 50%
Target sequence (P51452 whole entry, looked up): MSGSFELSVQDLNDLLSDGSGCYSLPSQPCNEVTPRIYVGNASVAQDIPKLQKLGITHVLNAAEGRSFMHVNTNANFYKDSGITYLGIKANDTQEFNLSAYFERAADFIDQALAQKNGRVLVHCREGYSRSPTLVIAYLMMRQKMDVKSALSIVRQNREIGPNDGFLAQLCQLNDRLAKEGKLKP
Active calls of the source: *; u = inconclusive; x = no result shown; + = active, no number; ! = not confirmed by another sample. Sampled rows, rich in hits. Any-hit rate of the full collection: about 3.6%.

SMILES | Mtb hypoxia rep | Mtb bLac sens | GDH-TPI inh | Mtb FBA inh | VHR inh abs
O=C(c1ccc([N+](=O)[O-])o1)N1CCc2ccccc2C1 | 47* | 100 | 8 | -2 | 17
Cc1ccsc1C=NNC(=O)Cn1cnc2ccccc21 | 6 | x | x | x | x
CN(C)C(=O)Cn1cc(S(=O)(=O)Cc2ccccc2)c2ccccc21 | 14 | -9 | 0 | -1 | 59*
COc1cc(/C=N/Nc2nc3ccccc3o2)cc(OC)c1O | x | 14 | 31* | 3 | 27
CC=C(C)C(=O)Nc1cccc(C2=NOC3(C2)CC(C(N)=O)N(C(=O)CC#N)C3)c1 (stereo unspecified) | 20 | x | x | x | x
COC(=O)C1=C(c2ccccc2)CC2CCC1N2C(=O)NCc1ccc(C(F)(F)F)cc1 (stereo unspecified) | 11 | x | x | x | x
O=C(C1=CC(c2ccc3c(c2)OCO3)CC(OCc2ccc(CO)cc2)O1)N1CCN(Cc2ccc3c(c2)OCO3)CC1 (stereo unspecified) | 9 | x | x | x | x
CCOc1ccc(-c2c(C(=O)N/N=C/c3ccco3)nnn2-c2nonc2N)cc1 | x | 2 | 43* | 2 | 7
Cc1ccc(S(=O)(=O)NCCC(=O)NC(C)c2ccccc2)cc1 (stereo unspecified) | 16 | -8 | 10 | 2 | -9
COc1ccc2cc(C=NNC(=O)CSCc3ccc([N+](=O)[O-])cc3)c(Cl)nc2c1 | 9 | x | x | x | x
CCc1cc2c(CN3CCN(CCO)CC3)cc(=O)oc2cc1O | -10 | -1 | 21 | 187* | -31
Cc1cc(C)cc(NC(=O)C2CCCN(S(=O)(=O)c3c(C)noc3C)C2)c1 (stereo unspecified) | 0 | 2 | -7 | 0 | -6
O=C(CCN1C(=O)S/C(=C/c2ccc(F)cc2)C1=O)Nc1ccc(O)c(C(=O)O)c1 | -4 | 7 | 32* | 3 | -27
COC(=O)Nc1nnc(-c2ccco2)s1 | 8 | 0 | -4 | -4 | 8
N#CC(Cn1c[n+](NC(=O)Nc2ccccc2)cn1)=NO | 14 | x | x | x | x
Cc1ccc(-c2nnc(Nc3ccc(C(=O)N(C)C)cc3)c3ccccc23)cc1S(=O)(=O)NC(C)(C)CO | 9 | -1 | 37* | -1 | 1
Cc1cc(=O)oc2cc(O[C@@H]3O[C@H](CO)[C@H](O)[C@H](O)[C@H]3O)ccc12 | 7 | -7 | 6 | 7 | -8
COc1ccc2cc3cc(C(=O)N4CCN(c5ccccc5)CC4)oc3nc2c1 | 2 | 15 | 6 | 4 | 37
Cn1c(/C(C#N)=C/c2ccncc2)nc2ccccc21 | 18 | 63 | 8 | 4 | 31
CN(C)c1ccc(/C=C(/NC(=O)c2ccccc2)C(=O)NN=Cc2ccc([N+](=O)[O-])c(O)c2)cc1 | -1 | x | x | x | x
Cc1ccccc1-n1c(O)c(C=Nc2ccc3c(c2)OCO3)c(=O)[nH]c1=O | 0 | 94 | 33* | -2 | 11
CC(=O)Nc1ccc(-c2nc3ccc(NC(C)=O)cc3o2)cc1 | 1 | -3 | 10 | + | 2
c1ccc(Cn2ccc(-c3cnc(-c4ccccc4)s3)n2)cc1 | x | 73 | 18 | 182* | 16
O=C(CC(=O)c1ccccc1)CS(=O)(=O)c1ccccc1 | 17 | x | 41* | -4 | x
Cc1ccc(C=Nn2c(C)nc3ccccc3c2=O)o1 | 5 | x | x | x | x
SMILES | Mtb hypoxia rep | Mtb bLac sens | GDH-TPI inh | Mtb FBA inh | VHR inh abs
O=c1[nH]cccc1-c1nc2ccccc2n1Cc1ccc(F)cc1 | 6 | 5 | 14 | 173* | 1
CC(C)CS(=O)(=O)C1=NN2C(=N)/C(=C\c3ccc(OC(=O)c4ccco4)cc3)C(=O)N=C2S1 | x | 98 | 34* | -2 | 1
CCCc1nc2oc3c(NCCN(C)C)ncnc3c2c2c1CCCC2 | 18 | 31 | 6 | 22 | 10
CCOC(=O)C1CCN(C(C(=O)Nc2ccc3c(c2)OCCO3)c2ccccc2)CC1 (stereo unspecified) | x | -5 | 1 | 4 | 53*
COc1cccc2sc(N(CCN(C)C)C(=O)/C=C/c3cccs3)nc12 | 16 | -5 | 32* | 1 | 15
CN(C)N=Nc1nc2c(c(=O)n(C)c(=O)n2C)n1CC1CO1 (stereo unspecified) | -3 | 0 | 35* | -2 | 6
CC(=O)C(=NNc1ccccc1[N+](=O)[O-])N1CCCc2ccccc21 | 9 | x | x | x | x
C=CCc1cccc(C=NNC(=O)C(C)Nc2ccc(C)cc2)c1O (stereo unspecified) | -2 | x | x | x | x
Cn1c(=O)c2cc(NC(=O)NCc3ccccc3)ccc2n1Cc1cccc(C(F)(F)F)c1 | x | x | 12 | 138* | x
CC(C)Cc1[nH]c(=O)c(C#N)c2c1COC(C)(C)C2 | 13 | -2 | 31* | 17 | 27
COC(=O)C1C[C@@]2(O)C(O)C(O)C(O)CC2N1CC1CCCCC1 (stereo partly specified) | 9 | x | x | x | x
O=C(O)C(Cc1c[nH]c2ccccc12)N1C(=O)c2ccccc2C1=O (stereo unspecified) | -11 | -9 | 2 | -2 | 52*!
COCCOC(=O)/C(=C/c1ccc(OC(=O)c2ccccc2)cc1)C(C)=O | 6 | -6 | 10 | 31* | -3
O=C(N/N=C/c1ccc(O)c(O)c1O)/C(=C/c1ccc([N+](=O)[O-])cc1)NC(=O)c1ccccc1 | x | 4 | 37* | -10 | 14
CC1CN(C(=O)c2cc3cc(F)ccc3[nH]2)CC(C)O1 (stereo unspecified) | 8 | 6 | 0 | -1 | 53*
Cc1cccc(CN2C[C@]34CCC(CC3S2(=O)=O)O4)c1 (stereo partly specified) | 1 | x | x | x | x
COC(=O)CSC1=C(C#N)C(=O)NC(c2ccccc2)S1 (stereo unspecified) | 2 | -2 | 41* | -7 | -6
CCOC(=O)c1c(-c2ccc(OC)cc2)oc2ccc(O)cc12 | 13 | 43 | 6 | 4 | 35
CC1(C)Cc2c(C#N)c(SCc3ccccc3)nc(N3CCOCC3)c2CO1 | 5 | x | 75* | -6 | 19
COc1ccc2cc3cc(C(=O)NCCC(C)C)oc3nc2c1 | 1 | 0 | 15 | 134* | 0
C=CCC1S/C(=N/N=C/c2cccs2)NC1=O (stereo unspecified) | x | 40 | 53* | -3 | 7
Brc1ccc(-c2nnc(-c3cccnc3)o2)cc1 | 4 | 26 | -5 | 2 | x
COc1ccc(-c2ccc(OC)c(C3C4C=CCC[C@@]4(C)C(=O)N3Cc3ccccc3)c2)cc1OC (stereo partly specified) | 6 | x | x | x | x
Cc1ccsc1C=Nn1c(COc2ccccc2)n[nH]c1=S | -8 | x | x | x | x
CN(C)c1ccc(C=NNc2nc3c([nH]2)c(=O)n(C)c(=O)n3C)cc1 | 16 | x | 47* | 15 | x
O=C(CCN1C(=O)C2C3C=CC(C3)C2C1=O)NC1CCCCC1 (stereo unspecified) | x | 1 | 10 | 8 | 5
O=C(NCCN1C(=O)S/C(=C\c2ccc(OC(F)F)cc2)C1=O)C1=COCCO1 | 5 | 1 | 41* | 4 | x
COP(=O)(OC)c1nc(-c2cccc3ccccc23)oc1N1CCCCC1 | 4 | 6 | 10 | + | 15
O=C(Cc1ccc([N+](=O)[O-])cc1)c1ccc(O)cc1O | -1 | -4 | 51* | 1 | -21
COc1cc(C=NNc2ccc(Cl)c(C(=O)O)c2)ccc1OCC(=O)N1C(C)CCCC1C (stereo unspecified) | 8 | x | x | x | x

From PubChem BioAssay
